Test results reported in PubChem BioAssay (NCI).
About 83,000 compounds went through this panel and 20% of them were active in at least one assay; those are over-represented in the sample as a whole.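 Plates (96-well) were seeded with cells, treated with compound at one concentration, and incubated for 48 hours before percent growth was determined.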 The source made the active and inactive calls. Rule for the calls: active = growth percent below 10; inactive = the rest.

Experiments:
Assay in all cases: NCI-60 one-dose screen, 48 h (100 = growth as untreated, 0 = no growth, -100 = all killed)
Conditions in all cases: 10 µM unless noted
[1] = system: SR leukemia
[2] = system: OVCAR-8 ovarian
[3] = system: OVCAR-5 ovarian
[4] = system: OVCAR-4 ovarian
[5] = system: SK-OV-3 ovarian
[6] = system: HS 578T breast
[7] = system: NCI/ADR-RES ovarian
[8] = system: IGROV1 ovarian
[9] = system: OVCAR-3 ovarian

Measured: growth

COc1ccc(-c2nnc(-c3ccc4c(c3)nc(-c3ccccc3)n4C3CCCCC3)o2)cc1
inactive: [1] 58.3% | [2] 30.8% | [3] 95.4% | [4] 51% | [5] 84.2% | [6] 103% | [7] 40.1%

CN1C(=O)CCC(N2C(=O)c3cccc(NCCOCCOCCNC(=O)c4cc5c(o4)C(=O)c4ccccc4C5=O)c3C2=O)C1=O (stereo not drawn)
active: [1] 7.99% | [2] 2.72% | [3] -85.5% | [4] -95.3% | [8] -20.1% | [9] -44.7% | [6] -22.8%
inactive: [7] 45.1%

CCOc1ccc(-c2nc3ccc(-c4nc5ccc(N6CCN(C)CC6)cc5[nH]4)cc3[nH]2)cc1OCC
inactive: [2] 14.8% | [3] 44.4% | [8] 50.5% | [6] 11.1% | [7] 104%
active: [1] 8.73% | [4] 7.29% | [9] -13.3%

CCn1c(Sc2nnc(NC(=O)CSC(=S)N3CCCCC3)s2)nc2c1c(=O)n(C)c(=O)n2C
inactive: [1] 44.8% | [2] 92.8% | [3] 93.6% | [4] 84% | [8] 78.5% | [9] 56.5% | [6] 91.4% | [7] 42.2%

N=C(N)c1ccc(-c2ccc(/C=C/c3ccccc3)s2)cc1
inactive: [3] 13.1% | [6] 57.4%
active: [1] 1.05% | [2] 8.3% | [4] -24.8% | [9] -25.5% | [7] -12.5%

O=C1Nc2ccccc2/C1=N/N=C/c1ccsc1
inactive: [1] 88.6% | [2] 102% | [3] 115% | [4] 90.4% | [9] 103% | [6] 94.4% | [7] 110%

COc1ccc(C(=O)/C=C/C23c4ccccc4C(c4ccccc42)C2C(=O)NC(=O)C23)cc1 (stereo not drawn)
inactive: [1] 75.5% | [2] 88.3% | [3] 91.4% | [4] 88.5% | [8] 98.8% | [9] 95.9% | [6] 77.6% | [7] 90.1%

Cc1cccc(-c2cc(O)c(C(=O)N3CCOCC3)s2)c1
active: [7] 6.7%
inactive: [1] 25.5% | [2] 46% | [4] 77.3% | [5] 41.7% | [8] 50% | [9] 15% | [6] 53.8%

C=C1C(=O)O[C@H]2[C@H]1CC/C(COC(=O)/C=C\C(=O)NCc1ccc(Cn3c(=O)sn(CCCI)c3=O)cc1)=C\CC[C@@]1(C)O[C@@H]21
inactive: [5] 42.9%
active: [1] -48% | [2] -1.28% | [8] -98.3% | [9] -93% | [6] -40.2% | [7] 1.52%

CCN(CC)CCOc1ccc(/C(=C(\C)c2ccc(F)c(OC)c2)c2ccc(Cl)cc2)cc1
active: [1] -22.2%
inactive: [2] 17.4% | [3] 40.9% | [5] 54% | [8] 29.7% | [9] 16.6% | [6] 16% | [7] 39.8%

O=C(NCCN1CCC(O)CC1)c1cc2c(o1)C(=O)c1ccccc1C2=O
active: [2] -48.8% | [3] -84.7% | [4] -94.1% | [8] -83.8% | [9] -75.1% | [6] -27.4% | [7] -26.3%
inactive: [1] 13.4%

Cl.[Pt].[c-]1ccccc1-c1ccccn1.c1ccc(P(c2ccccc2)C([PH+](c2ccccc2)c2ccccc2)[PH+](c2ccccc2)c2ccccc2)cc1
active: [6] 7.92%
inactive: [1] 20.4% | [2] 15.6% | [3] 22.7% | [4] 21.3% | [9] 11.6% | [7] 60.7%

COc1ccc(OC)c(/C=C2\COc3ccc(O)c(O)c3C2=O)c1
active: [1] 7.03% | [8] 5.82% | [9] 1.23%
inactive: [2] 24.7% | [3] 31.9% | [5] 45.2% | [6] 22% | [7] 14.1%

Cl.Fc1c[c-]c(-c2ccccn2)c(F)c1.[Pt].c1ccc([PH+](c2ccccc2)c2ccccc2[PH+](c2ccccc2)c2ccccc2)cc1
active: [1] -6.47% | [2] -44.5% | [3] -94.3% | [4] -97.3% | [8] -77.9% | [9] -96.4% | [6] -50.3% | [7] -35.5%

CCC(O)(C(c1ccccc1)c1ccccn1)C(c1ccccc1)c1ccccn1 (stereo not drawn)
inactive: [1] 83.8% | [2] 106% | [4] 107% | [5] 94.8% | [8] 101% | [9] 102% | [6] 131% | [7] 109%

Cc1[nH]c(-c2nc3ccccc3[nH]2)c(C)c1C(=O)N1CCc2sccc2C1
inactive: [1] 97.7% | [2] 91.2% | [3] 83.5% | [4] 83.3% | [8] 98.5% | [6] 87.7% | [7] 93.2%

Cc1[nH]c(-c2nc3ccccc3[nH]2)c(C)c1C(=O)N1CCOCC1
inactive: [1] 98.6% | [2] 106% | [3] 98% | [4] 99.8% | [9] 103% | [6] 90.4% | [7] 101%

O=C(CCl)N1c2cccc3cccc(c23)N(C(=O)CCl)C1c1cn(-c2ccccc2)nc1-c1cccc([N+](=O)[O-])c1
inactive: [1] 17.8% | [2] 79.3% | [3] 108% | [4] 96% | [8] 79.5% | [6] 98.6% | [7] 94.6%

CCCCNCC(=O)Nc1ccc(C(=O)OCC)cc1
inactive: [1] 87% | [2] 104% | [4] 114% | [5] 105% | [8] 105% | [9] 113% | [6] 108% | [7] 107%

O=C(NCCOCCOCCNc1cccc2c1C(=O)N(C1CCCNC1=O)C2=O)c1cc2c(o1)C(=O)c1ccccc1C2=O (stereo not drawn)
active: [2] 3.33% | [3] -84.5% | [8] -15.4% | [9] -25% | [6] -22.2%
inactive: [1] 13.3% | [7] 48.6%

N=C(N)c1ccc(-c2ccc(-c3ccc(Cl)c(Cl)c3)o2)cc1
active: [1] -14.5% | [2] 1.38% | [4] -13.1% | [8] -64.6% | [9] -42.2%
inactive: [3] 39.9% | [6] 70.9% | [7] 35.1%

COc1cc2nc(Nc3ccc(F)cc3)nc(N)c2cc1OC
inactive: [1] 64.2% | [2] 93.1% | [4] 97.7% | [5] 110% | [8] 107% | [9] 91.3% | [6] 111% | [7] 87.6%

COc1ccc(OC)c(/C=C2\COc3ccc(O)cc3C2=O)c1
inactive: [1] 11.8% | [2] 100% | [3] 98.7% | [5] 102% | [8] 97.9% | [9] 102% | [6] 95.6% | [7] 100%

COc1cc(-c2ccc(-c3ccc(C(=N)N)nc3)s2)cc(OC)c1OC
active: [1] 6.31% | [9] -41.9%
inactive: [2] 57.2% | [3] 81% | [4] 60.9% | [6] 64.4% | [7] 78.6%

O=C(NCCOCCOCCOCCNC(=O)c1cc2c(o1)C(=O)c1ccccc1C2=O)NC12CC3CC(CC(C3)C1)C2
inactive: [1] 14.8%
active: [2] 1.25% | [3] -69.9% | [4] -72.8% | [8] 6.23% | [9] -32% | [6] -30.3% | [7] 8.9%

O=C(/C=C/c1ccccc1)c1ccc2ccccc2c1
inactive: [1] 48.1% | [2] 100% | [3] 106% | [5] 103% | [8] 76.2% | [6] 145% | [7] 101%

O=[N+]([O-])c1ccc(-c2cc3c(Nc4ccc(Cl)c(C(F)(F)F)c4)ncnc3s2)cc1
active: [5] -11.5% | [9] 5.57% | [7] 2.94%
inactive: [1] 17% | [2] 10.1% | [4] 11.1% | [8] 38% | [6] 37.9%

C[C@@H]1C(=O)N(C[C@@H](Cc2ccccc2)NC(=O)OCc2ccccc2)[C@]1(Cc1ccccc1)C(=O)OCc1ccccc1
inactive: [1] 16.6% | [2] 40.2% | [3] 69.1% | [5] 54.5% | [8] 57.4% | [6] 55.2% | [7] 21%

Cc1ccc(/C=C(\C#N)n2nnc3cc(Cl)c(Cl)cc32)cc1
active: [9] -35.2% | [7] -25.5%
inactive: [1] 17.3% | [2] 14.8% | [3] 13.3% | [8] 12.2% | [6] 11.7%

COC1=CC(c2ccc[nH]2)=N/C1=C\c1[nH]c(C)c(C(=O)OCCn2cc(CCC[C@@H]3Cc4cc(O)ccc4C4CC[C@]5(C)[C@@H](O)CC[C@H]5C43)nn2)c1C (stereo partly drawn)
inactive: [1] 23.8% | [2] 96.3% | [3] 88.9% | [5] 92.4% | [8] 95.7% | [9] 85.5% | [6] 65.1% | [7] 83.2%

CC1=NN(c2cccc(Cl)c2)C(=O)/C1=C\c1cn(CC(O)CN2CCCCC2)c2ccccc12 (stereo not drawn)
active: [1] -8.32%
inactive: [2] 76.6% | [4] 75.9% | [5] 94.6% | [8] 49.8% | [9] 57.7% | [6] 91.1% | [7] 75.3%

Nc1nc(Nc2ccc(Cl)cc2)nn1S(=O)(=O)c1ccc(-c2ccc(F)cc2)cc1
inactive: [1] 85.5% | [2] 83.8% | [3] 85.7% | [4] 89.4% | [8] 76.2% | [9] 92.1% | [6] 79.6% | [7] 83.3%
